# According to PubChem BioAssay (EPA / NIEHS):
# Results filed as inconclusive are left out. Active and inactive are the calls of the source. The calls were made as follows: active = hit-call score of the fitted dose curve at least 0.9, where 1 is the maximum; inconclusive = response in the unintended direction; inactive = score below 0.9.
# How the values were obtained:
# [1] = biological target: rat Serotonin, 5-Hydroxytryptamine Receptor 1 (5HT1), Non-Selective Binding, Htr1a (gene 24473) (UniProt P19327); experiment: NVS_GPCR_r5HT1_NonSelective: NovaScreen (NVS) G Protein-Coupled Receptor Assay for rat Serotonin, 5-Hydroxytryptamine Receptor 1 (5HT1), Non-Selective Binding (AID 2283286)
# Procedure, shortened: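 Rat cortical membranes, radioligand displacement, 1 h incubation, read by filter scintillation. Primary screen in duplicate at 25 uM. Hits (e.g. ≥30% inhibition) went to concentration-response up to 50 uM, fitted as loss of binding versus DMSO.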
# [2] = tested on: 5-hydroxytryptamine receptor 2C (pig); experiment: NVS_GPCR_p5HT2C: NovaScreen (NVS) G Protein-Coupled Receptor Assay for pig Serotonin, 5-Hydroxytryptamine Receptor 2C (5HT2C) (AID 2283288)
# Procedure, shortened: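 Pig choroid plexus membranes; radioligand competitive binding, filter-based scintillation counting, read 1 h after dosing. Primary screen in duplicate at 25 uM; actives then run as concentration series; loss of signal versus DMSO baseline.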
# [3] = biological target: mouse Cholecystokinin, CCK1 Receptor (CCKA), Cckar (gene 12425) (UniProt O08786); experiment: NVS_GPCR_mCCKAPeripheral: NovaScreen (NVS) G Protein-Coupled Receptor Assay for mouse Cholecystokinin, CCK1 Receptor (CCKA) (AID 2283285)
# Procedure, shortened: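 Radioligand competitive displacement on mouse pancreatic membranes, 2 h incubation; filter-based scintillation counting, loss of signal versus DMSO. Single-concentration screen at 25 uM in duplicate, actives retested in concentration-response up to 50 uM.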
# [4] = tested on: rabbit Platelet Activating Factor Receptor (PAF), gene 100354046; experiment: NVS_GPCR_rabPAF: NovaScreen (NVS) G Protein-Coupled Receptor Assay for rabbit Platelet Activating Factor Receptor (PAF) (AID 2283287)
# Procedure, shortened: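 Rabbit platelet membrane preparation; radioligand displacement read by filter-based scintillation counting 1 h after dosing, loss of signal versus DMSO. Primary screen in duplicate at 25 uM, actives followed up in concentration series.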
# [5] = biological target: human Opioid Receptor Mu (Opiate Mu), OPRM1 (gene 4988) (UniProt P35372); experiment: NVS_GPCR_hOpiate_mu: NovaScreen (NVS) G Protein-Coupled Receptor Assay for human Opioid Receptor Mu (Opiate Mu) (AID 2283290);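 also: hits lower bound tracer signal versus DMSO meaning displacement of the ligand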
# Procedure, shortened: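 Cell-free radioligand binding to membranes from CHO cells expressing the receptor; bound tracer measured by filter-based scintillation counting 2.5 hours after dosing. Loss of signal versus DMSO baseline reflects displacement; primary screen at 25 uM in duplicate, actives followed up in concentration series.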
# [6] = biological target: guinea pig Serotonin, 5-Hydroxytryptamine Receptor 4 (5HT4), HTR4 (gene 100135548) (UniProt O70528); experiment: NVS_GPCR_g5HT4: NovaScreen (NVS) G Protein-Coupled Receptor Assay for guinea pig Serotonin, 5-Hydroxytryptamine Receptor 4 (5HT4) (AID 2283294)
# Method: NVS_GPCR_g5HT4 is a biochemical, single-readout assay that uses extracted gene-proteins from Guinea pig striatal membranes in a tissue-based cell-free assay. Measurements were taken 1 hour after chemical dosing in a 48-well plate.NVS_GPCR_g5HT4 is one of one assay component(s) measured or calculated from the NVS_GPCR_g5HT4 assay. It is designed to make measurements of radioligand binding, a form of binding reporter, as detected with scintillation counting signals by Filter-based radiodetection technology.Data from the assay component NVS_GPCR_g5HT4 was analyzed into 1 assay endpoint. This assay endpoint, NVS_GPCR_g5HT4, was analyzed in the positive analysis fitting direction relative to DMSO as the negative control and baseline of activity. Using a type of binding reporter, loss-of-signal activity can be used to understand changes in the binding as they relate to the gene Htr4. Furthermore, this assay endpoint can be referred to as a primary readout, because the performed assay has only produced 1 assay endpoint. To generalize the intended target to other relatable targets, this assay endpoint is annotated to the gpcr intended target family, where the subfamily is rhodopsin-like receptor.
# Binding assays used specific radioligands (tritiated, iodinated) with non-radioactive competitive displacement ligands in agonist or antagonist protocols (as indicated) and various reference compounds and inhibitors to titrate specific binding to receptors and transporters. Most enzyme assays (CYPs, kinases, phosphatases, proteases, HDACs) used recombinant protein and specific substrates (fluorescence mostly, some colorimetric and radioactive) and inhibitors, followed by a biochemical separation of substrate and product. All assays for the biochemical HTS were initially run in duplicate at a single concentration (10 uM for CYP450 assays and 25 uM for all others). […] Each assay was run with positive and negative controls, and concurrent controls on every plate. The follow-up (secondary) screen tested active chemical-pairs in concentration series, as well as a few additional assays not tested in the primary screen, some selected negative inactives, and several cases re-run in the concentration series for confirmatory purposes.
# [7] = biological target: guinea pig Bradykinin Receptor B2 (BK2), BDKRB2 (gene 100135486) (UniProt O70526); experiment: NVS_GPCR_gBK2: NovaScreen (NVS) G Protein-Coupled Receptor Assay for guinea pig Bradykinin Receptor B2 (BK2) (AID 2283292)
# Procedure, shortened: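 Radioligand displacement on guinea pig ileum membranes for 1 h, read by filter-based scintillation counting; loss of signal relative to DMSO. Compounds were screened in duplicate at 25 uM, and those passing the threshold were retested in concentration-response up to 50 uM.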
# [8] = biological target: rat Adrenergic, Alpha 1, Non-selective Receptor (Adra1), Adra1a (gene 29412) (UniProt P43140); experiment: NVS_GPCR_rAdra1_NonSelective: NovaScreen (NVS) G Protein-Coupled Receptor Assay for rat Adrenergic, Alpha 1, Non-selective Receptor (Adra1) (AID 2283289)
# Procedure, shortened: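 Rat forebrain membranes; radioligand displacement read by filter-based scintillation counting 1 h after dosing. Primary screen in duplicate at 25 uM; hits (e.g. ≥30% inhibition) rerun as concentration–response to 50 uM max. Fitted versus DMSO.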
# [9] = tested on: guinea pig Atrionatriuretic Peptide Receptor A (ANPA), gene 100135578; experiment: NVS_GPCR_gANPA: NovaScreen (NVS) G Protein-Coupled Receptor Assay for guinea pig Atrionatriuretic Peptide Receptor A (ANPA) (AID 2283291)
# Method: NVS_GPCR_gANPA is a biochemical, single-readout assay that uses extracted gene-proteins from Guinea pig cerebellar membranes in a tissue-based cell-free assay. Measurements were taken 1 hour after chemical dosing in a 96-well plate.NVS_GPCR_gANPA is one of one assay component(s) measured or calculated from the NVS_GPCR_gANPA assay. It is designed to make measurements of radioligand binding, a form of binding reporter, as detected with scintillation counting signals by Filter-based radiodetection technology.Data from the assay component NVS_GPCR_gANPA was analyzed into 1 assay endpoint. This assay endpoint, NVS_GPCR_gANPA, was analyzed in the positive analysis fitting direction relative to DMSO as the negative control and baseline of activity. Using a type of binding reporter, loss-of-signal activity can be used to understand changes in the binding as they relate to the gene Nppa. Furthermore, this assay endpoint can be referred to as a primary readout, because the performed assay has only produced 1 assay endpoint. To generalize the intended target to other relatable targets, this assay endpoint is annotated to the lyase intended target family, where the subfamily is guanylyl cyclase.
# Binding assays used specific radioligands (tritiated, iodinated) with non-radioactive competitive displacement ligands in agonist or antagonist protocols (as indicated) and various reference compounds and inhibitors to titrate specific binding to receptors and transporters. Most enzyme assays (CYPs, kinases, phosphatases, proteases, HDACs) used recombinant protein and specific substrates (fluorescence mostly, some colorimetric and radioactive) and inhibitors, followed by a biochemical separation of substrate and product. All assays for the biochemical HTS were initially run in duplicate at a single concentration (10 uM for CYP450 assays and 25 uM for all others). […]
# [10] = biological target: mouse Cholecystokinin, CCK2 Receptor (CCKB), Cckbr (gene 12426) (UniProt P56481); experiment: NVS_GPCR_mCKKBCentral: NovaScreen (NVS) G Protein-Coupled Receptor Assay for mouse Cholecystokinin, CCK2 Receptor (CCKB) (AID 2283293)
# Procedure, shortened: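 Radioligand displacement binding on mouse forebrain membranes, 2 h exposure, filter-based scintillation counting. Primary screen in duplicate at 25 uM; actives (e.g. ≥30% inhibition) retested in concentration-response up to 50 uM; loss of binding signal relative to DMSO.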
# Chain of rat Serotonin, 5-Hydroxytryptamine Receptor 1 (5HT1), Non-Selective Binding, Htr1a (gene 24473) (P19327 whole entry, looked up): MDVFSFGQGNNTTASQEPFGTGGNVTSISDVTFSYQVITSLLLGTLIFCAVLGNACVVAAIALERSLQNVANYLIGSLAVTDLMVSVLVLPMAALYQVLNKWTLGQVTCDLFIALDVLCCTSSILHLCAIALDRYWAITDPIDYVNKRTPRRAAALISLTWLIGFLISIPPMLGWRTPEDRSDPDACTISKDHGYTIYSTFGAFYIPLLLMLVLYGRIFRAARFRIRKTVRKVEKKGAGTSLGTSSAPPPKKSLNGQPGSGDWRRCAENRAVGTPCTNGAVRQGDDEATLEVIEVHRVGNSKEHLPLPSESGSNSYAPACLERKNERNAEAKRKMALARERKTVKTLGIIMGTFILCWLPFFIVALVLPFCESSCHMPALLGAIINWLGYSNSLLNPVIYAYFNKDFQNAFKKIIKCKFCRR
# Chain of human Opioid Receptor Mu (Opiate Mu), OPRM1 (gene 4988) (P35372 whole entry, looked up): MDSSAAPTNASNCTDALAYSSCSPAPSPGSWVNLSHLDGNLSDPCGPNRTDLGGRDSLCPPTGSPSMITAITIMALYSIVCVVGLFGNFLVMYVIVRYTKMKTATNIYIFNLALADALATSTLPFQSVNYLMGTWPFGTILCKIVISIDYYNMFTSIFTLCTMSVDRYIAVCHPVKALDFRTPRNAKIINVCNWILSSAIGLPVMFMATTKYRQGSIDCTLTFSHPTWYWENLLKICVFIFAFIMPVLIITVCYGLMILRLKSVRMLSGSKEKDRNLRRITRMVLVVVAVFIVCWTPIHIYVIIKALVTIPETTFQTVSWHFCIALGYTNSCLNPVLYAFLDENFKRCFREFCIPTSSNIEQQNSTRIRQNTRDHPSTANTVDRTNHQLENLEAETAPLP
# Chain of mouse Cholecystokinin, CCK1 Receptor (CCKA), Cckar (gene 12425) (O08786 whole entry, looked up): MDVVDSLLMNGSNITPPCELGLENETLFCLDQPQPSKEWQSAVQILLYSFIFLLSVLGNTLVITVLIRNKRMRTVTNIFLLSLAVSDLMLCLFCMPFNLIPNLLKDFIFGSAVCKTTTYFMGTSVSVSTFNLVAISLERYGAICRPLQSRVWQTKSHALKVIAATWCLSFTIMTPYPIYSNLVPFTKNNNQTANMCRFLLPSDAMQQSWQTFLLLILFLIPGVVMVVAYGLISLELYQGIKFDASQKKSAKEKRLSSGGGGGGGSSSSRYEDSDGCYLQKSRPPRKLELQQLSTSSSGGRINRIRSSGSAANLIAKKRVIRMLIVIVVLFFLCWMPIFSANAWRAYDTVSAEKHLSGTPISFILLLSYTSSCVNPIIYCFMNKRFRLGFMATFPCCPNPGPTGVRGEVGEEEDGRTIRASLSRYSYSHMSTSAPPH
# Chain of guinea pig Serotonin, 5-Hydroxytryptamine Receptor 4 (5HT4), HTR4 (gene 100135548) (O70528 whole entry, looked up): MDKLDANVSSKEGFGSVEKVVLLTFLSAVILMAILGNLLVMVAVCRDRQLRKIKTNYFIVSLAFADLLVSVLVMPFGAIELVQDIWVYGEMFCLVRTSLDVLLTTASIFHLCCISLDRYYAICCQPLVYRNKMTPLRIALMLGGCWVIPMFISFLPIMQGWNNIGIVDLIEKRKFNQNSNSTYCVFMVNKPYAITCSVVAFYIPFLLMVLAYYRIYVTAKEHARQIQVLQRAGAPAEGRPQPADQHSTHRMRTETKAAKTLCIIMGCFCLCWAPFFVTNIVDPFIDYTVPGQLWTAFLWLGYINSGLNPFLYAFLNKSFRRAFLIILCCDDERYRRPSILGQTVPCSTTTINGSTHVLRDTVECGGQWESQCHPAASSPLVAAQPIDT
# Chain of rat Adrenergic, Alpha 1, Non-selective Receptor (Adra1), Adra1a (gene 29412) (P43140 whole entry, looked up): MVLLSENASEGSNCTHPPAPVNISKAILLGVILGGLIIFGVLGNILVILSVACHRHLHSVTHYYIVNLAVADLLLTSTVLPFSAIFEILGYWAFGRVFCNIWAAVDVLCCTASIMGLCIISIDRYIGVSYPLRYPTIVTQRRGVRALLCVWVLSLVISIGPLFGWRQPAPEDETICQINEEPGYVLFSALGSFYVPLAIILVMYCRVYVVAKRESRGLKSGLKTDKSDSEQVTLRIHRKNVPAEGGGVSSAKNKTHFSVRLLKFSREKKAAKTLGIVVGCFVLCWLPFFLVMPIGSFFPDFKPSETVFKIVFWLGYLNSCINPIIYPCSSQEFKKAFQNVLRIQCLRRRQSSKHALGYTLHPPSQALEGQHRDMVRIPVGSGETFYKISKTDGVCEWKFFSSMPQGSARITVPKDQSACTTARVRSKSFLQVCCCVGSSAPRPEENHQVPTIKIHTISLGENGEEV
# Chain of mouse Cholecystokinin, CCK2 Receptor (CCKB), Cckbr (gene 12426) (P56481 whole entry, looked up): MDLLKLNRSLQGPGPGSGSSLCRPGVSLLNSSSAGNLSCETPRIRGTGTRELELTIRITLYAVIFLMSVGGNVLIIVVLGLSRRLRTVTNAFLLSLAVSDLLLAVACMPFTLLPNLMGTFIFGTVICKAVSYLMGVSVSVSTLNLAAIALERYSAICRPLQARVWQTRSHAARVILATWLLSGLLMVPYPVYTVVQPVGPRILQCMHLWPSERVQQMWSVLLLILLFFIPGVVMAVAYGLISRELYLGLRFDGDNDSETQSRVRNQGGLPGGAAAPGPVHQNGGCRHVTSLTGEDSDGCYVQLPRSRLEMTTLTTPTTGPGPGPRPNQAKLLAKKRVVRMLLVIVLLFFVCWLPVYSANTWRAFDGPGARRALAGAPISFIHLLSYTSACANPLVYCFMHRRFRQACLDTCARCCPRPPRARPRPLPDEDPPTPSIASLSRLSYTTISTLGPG
# Chain of guinea pig Bradykinin Receptor B2 (BK2), BDKRB2 (gene 100135486) (O70526 whole entry, looked up): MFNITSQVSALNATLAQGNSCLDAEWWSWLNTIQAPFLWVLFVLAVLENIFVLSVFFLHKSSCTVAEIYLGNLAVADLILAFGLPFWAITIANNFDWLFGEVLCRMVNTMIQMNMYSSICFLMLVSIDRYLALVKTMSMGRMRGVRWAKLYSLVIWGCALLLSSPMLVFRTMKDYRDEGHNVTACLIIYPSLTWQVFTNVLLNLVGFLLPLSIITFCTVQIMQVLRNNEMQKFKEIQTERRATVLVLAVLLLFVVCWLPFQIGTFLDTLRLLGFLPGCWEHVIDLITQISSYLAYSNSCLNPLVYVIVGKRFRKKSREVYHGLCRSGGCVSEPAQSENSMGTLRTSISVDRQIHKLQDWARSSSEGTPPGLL
smiles,measurement,setting,value
Cc1ccccc1[N+](=O)[O-],outcome,[1],inactive
Cc1cc(O)ccc1Cl,AC50,[2],9.65 µM (active)
CCCCCCCCCC[N+](C)(C)CCCCCCCCCC,AC50,[3],6.6 µM (active)
same,AC50,[4],7.2 µM (active)
same,AC50,[2],21.1 µM (active)
same,AC50,[5],4.3 µM (active)
same,AC50,[6],21.9 µM (active)
Cc1ccc(O)c(C)c1,outcome,[2],inactive
same,outcome,[7],inactive
Oc1ccc(Cl)cc1Cl,outcome,[2],inactive
CCC(C)(CC)c1cc(NC(=O)c2c(OC)cccc2OC)on1,outcome,[1],inactive
Cc1cc2c3c(c1)C(c1ccccc1)=N[C@@H](NC(=O)c1ccncc1)C(=O)N3CC2,AC50,[3],19.9 µM (active)
same,AC50,[1],6.17 µM (active)
Oc1ccc(C(c2ccc(O)cc2)(C(F)(F)F)C(F)(F)F)cc1,AC50,[2],1.39 µM (active)
same,AC50,[8],38.1 µM (active)
same,AC50,[5],4.93 µM (active)
same,AC50,[6],11.7 µM (active)
CC(C)(O)C(=O)Nc1ccc([N+](=O)[O-])c(C(F)(F)F)c1,AC50,[2],19.2 µM (active)
CC1=C2C[C@H]3[C@@H](CC=C4C[C@@H](O)CC[C@@]43C)[C@@H]2CC[C@]12O[C@@H]1C[C@H](C)CN[C@H]1[C@H]2C,outcome,[6],inactive
CCOP(=S)(OCC)SCSC(C)(C)C,outcome,[2],inactive
O=C(O)C(F)(F)C(F)(F)C(F)(F)C(F)(F)C(F)(F)C(F)(F)C(F)(F)C(F)(F)C(F)(F)F,AC50,[5],25 µM (active)
CC(C)C(=O)OCC(C)(C)C(OC(=O)C(C)C)C(C)C (stereo not drawn),outcome,[7],inactive
C[C@]12CCC(=O)C=C1CC[C@@H]1[C@@H]2CC[C@@]2(C)[C@H]1CC[C@]2(C)O,outcome,[5],inactive
Clc1ccc(C(c2ccccc2Cl)C(Cl)(Cl)Cl)cc1 (stereo not drawn),outcome,[5],inactive
O=C(N[C@H]1CN2CCC1CC2)c1cc2ccoc2cn1,AC50,[6],16.4 µM (active)
NS(=O)(=O)C(F)(F)C(F)(F)C(F)(F)C(F)(F)C(F)(F)C(F)(F)C(F)(F)C(F)(F)F,outcome,[5],inactive
same,outcome,[9],inactive
O=S(=O)(O)C(F)(F)C(F)(F)C(F)(F)C(F)(F)C(F)(F)C(F)(F)F,outcome,[9],inactive
CCOC(=O)C(O)(c1ccc(Cl)cc1)c1ccc(Cl)cc1,AC50,[3],11.7 µM (active)
same,AC50,[4],7.46 µM (active)
CC(C)(c1ccccc1)c1ccc(O)cc1,AC50,[3],18.2 µM (active)
same,AC50,[2],17.9 µM (active)
same,AC50,[5],11.8 µM (active)
same,AC50,[10],18.5 µM (active)
same,AC50,[6],23.7 µM (active)
COc1ccc(O)c(C(C)(C)C)c1,AC50,[2],13.2 µM (active)
same,outcome,[8],inactive
same,outcome,[10],inactive
same,AC50,[6],18.8 µM (active)
ClC1=C(Cl)[C@]2(Cl)[C@@H]3[C@H]4C[C@H]([C@@H]5O[C@H]45)[C@@H]3[C@@]1(Cl)C2(Cl)Cl,outcome,[9],inactive
CCC(C)(c1ccc(O)cc1)c1ccc(O)cc1,AC50,[2],16.9 µM (active)
same,AC50,[5],9.36 µM (active)
same,AC50,[6],16.5 µM (active)
